Inconclusive results are not listed. Calls of active or inactive are those of the source. Unless noted, calls come from the whole dose curve; as a rule, active = well fitted activation curve with a large enough effect in the main read-out, with a control signal flat (not every such curve was filed as active); inconclusive = small, poorly fitted or top-dose-only effect, or effect the other way, or a change in a side signal; inactive = flat fitted curve, though single readings scatter.
biological target: 3',5'-cyclic-AMP phosphodiesterase 4B (Homo sapiens) (UniProt Q07343); assay: qHTS Assay for Inhibitors of PDE-IV (AID 607); details: HEK293 ACTOne CNG channel cells, membrane potential fluorescence; series mostly up to 22.9 µM; activation (PDE inhibition): at the top concentration; note: % of control where 0% means no effect
Sequence (Q07343 whole entry, looked up): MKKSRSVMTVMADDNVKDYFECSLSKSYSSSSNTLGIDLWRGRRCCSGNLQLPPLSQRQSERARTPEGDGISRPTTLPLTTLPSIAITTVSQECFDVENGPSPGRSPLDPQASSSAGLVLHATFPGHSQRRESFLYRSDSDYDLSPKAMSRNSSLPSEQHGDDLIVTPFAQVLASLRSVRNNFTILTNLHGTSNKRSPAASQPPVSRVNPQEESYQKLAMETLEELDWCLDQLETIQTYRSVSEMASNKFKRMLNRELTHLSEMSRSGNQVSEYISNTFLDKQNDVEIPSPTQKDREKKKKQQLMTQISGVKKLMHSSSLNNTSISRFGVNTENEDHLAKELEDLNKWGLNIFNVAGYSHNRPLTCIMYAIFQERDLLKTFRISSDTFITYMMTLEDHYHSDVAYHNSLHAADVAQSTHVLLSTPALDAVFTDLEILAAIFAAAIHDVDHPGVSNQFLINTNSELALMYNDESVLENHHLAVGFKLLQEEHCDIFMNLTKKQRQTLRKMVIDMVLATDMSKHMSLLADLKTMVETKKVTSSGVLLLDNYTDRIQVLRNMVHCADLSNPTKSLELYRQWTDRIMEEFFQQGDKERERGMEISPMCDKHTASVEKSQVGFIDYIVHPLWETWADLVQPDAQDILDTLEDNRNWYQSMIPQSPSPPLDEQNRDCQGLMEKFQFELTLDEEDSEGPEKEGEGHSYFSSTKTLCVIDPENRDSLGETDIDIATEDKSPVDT
Outline: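 ACTOne HEK293 cells carry a modified cAMP-gated CNG channel and express endogenous PDE4; plated 1000 cells/well, compounds up to 22.9 uM final. Membrane-potential dye fluorescence (ex 535/em 590) was read; parental cells received 10 uM forskolin + 100 uM RO 20-1724.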

Activation (PDE inhibition), inactive:
CC[N+](C)(CC)CCC[n+]1c(-c2ccccc2)c2cc(N)ccc2c2ccc(N)cc21 1.4%
N[C@H](C(=O)O)c1ccc(C(=O)O)c(O)c1 -6.53%
O=C(O)Cc1cc2ccccc2nc1C(=O)O -20.9%
CC(N)=NCCC[C@H](N)C(=O)O 5.16%
N[C@@H]1CCN(O)C1=O -0.914%
N[C@H](CCC(=O)NCC(=O)O)C(=O)O -16.6%
O=C(O)[C@H]1CN(CCCP(=O)(O)O)CCN1 -22.8%
NCCC(=O)O 9.08%
N[C@H](C(=O)O)c1nn[nH]n1 -6.32%
CNCC[C@H](Oc1ccccc1OC)c1ccccc1 4.82%

Potency, inactive:
COC(=O)[C@@H]1[C@@H]2C[C@H]3c4[nH]c5ccccc5c4CCN3C[C@@H]2CC[C@@H]1O
CC1=C(\C=C/C(C)=C/C=C\C(C)=C\C(=O)O)C(C)(C)CCC1
N[C@]1(C(=O)O)CCc2cc(C(=O)O)ccc21
O=C(O)[C@H]1CCCNC1
CCN(Cc1ccncc1)C(=O)[C@@H](CO)c1ccccc1
C[C@@](N)(C(=O)O)c1ccc(C(=O)O)cc1
N[C@H](C(=O)O)[C@@H]1C[C@@H]1C(=O)O
C[C@H](N=C(NC#N)Nc1ccncc1)C(C)(C)C
C[C@@H](CCc1ccc(O)cc1)NCCc1ccc(O)c(O)c1
CC(C)(C)NC[C@H](O)COc1cccc2[nH]c(=O)[nH]c12
S=C(S)O[C@@H]1C[C@@H]2C[C@H]1[C@@H]1CCC[C@H]21

biological target: Guanine nucleotide-binding protein G(i) subunit alpha-1 (Homo sapiens) (UniProt P63096); assay: qHTS Assay for Inhibitors of RGS12 GoLoco Motif Activity (Green Fluorophore) (AID 879; active = well fitted curve in the direction sought with a large enough effect;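 note: 0% = labeled peptide with Gαi1 and full inhibition = labeled peptide alone without protein; negative values mean loss of peptide binding seen as reduced polarization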); details: Galphai1/FITC-RGS12 GoLoco peptide, fluorescence polarization; series mostly up to 57.1 µM; activity, negative = inhibition: at the top concentration
Sequence (P63096 whole entry, looked up): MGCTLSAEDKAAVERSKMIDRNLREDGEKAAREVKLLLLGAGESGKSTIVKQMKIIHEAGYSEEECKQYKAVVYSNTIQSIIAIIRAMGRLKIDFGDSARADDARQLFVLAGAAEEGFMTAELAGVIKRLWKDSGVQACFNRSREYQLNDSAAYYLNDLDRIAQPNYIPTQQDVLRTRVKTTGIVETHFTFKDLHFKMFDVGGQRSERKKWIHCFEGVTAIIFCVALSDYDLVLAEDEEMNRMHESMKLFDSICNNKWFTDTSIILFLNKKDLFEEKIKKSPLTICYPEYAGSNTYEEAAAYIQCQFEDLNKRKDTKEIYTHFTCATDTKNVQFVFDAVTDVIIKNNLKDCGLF
Outline: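 A drop in FITC polarization marked displacement of the FITC-tagged RGS12 GoLoco peptide (10 nM) from Gαi1 (50 nM). Compounds were incubated 10 min at room temperature in Tris pH 7.5 buffer containing 150 mM NaCl, 0.1 mM GDP and 0.05% NP40; unlabeled peptide titration served as control.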

activity, negative = inhibition, inactive:
CC(N)=NCCC[C@H](N)C(=O)O -3.04%
N[C@@H]1CCN(O)C1=O -19.8%
NC[C@](O)(CS(=O)(=O)O)c1ccc(Cl)cc1 -13.8%
COc1ccccc1NC(=O)Nc1nc(-c2cccnc2)nc2ccccc12 -5.95%
N[C@]1(C(=O)O)CCc2cc(C(=O)O)ccc21 -15.5%
O=C(O)[C@H]1CCCNC1 13.2%
O=C(O)[C@H]1CN(CCCP(=O)(O)O)CCN1 -3.19%
CCN(Cc1ccncc1)C(=O)[C@@H](CO)c1ccccc1 -6.81%
C[C@@](N)(C(=O)O)c1ccc(C(=O)O)cc1 -10.5%
N[C@H](C(=O)O)[C@@H]1C[C@@H]1C(=O)O -18.8%
CNCC[C@H](Oc1ccccc1OC)c1ccccc1 1.62%
C[C@H](N=C(NC#N)Nc1ccncc1)C(C)(C)C -10.9%
CC(N)=NCCCC[C@H](N)C(=O)O -3.38%
C[C@@H](CCc1ccc(O)cc1)NCCc1ccc(O)c(O)c1 -25.8%
N[C@H](CCC(=O)N[C@H](CSN=O)C(=O)NCC(=O)O)C(=O)O -16.9%
CC(C)(C)NC[C@H](O)COc1cccc2[nH]c(=O)[nH]c12 8.31%
S=C(S)O[C@@H]1C[C@@H]2C[C@H]1[C@@H]1CCC[C@H]21 -10.5%

outcome, inactive:
CC1=C(\C=C/C(C)=C/C=C\C(C)=C\C(=O)O)C(C)(C)CCC1
